NR3A LBD binder: binders of NR3A ligand-binding domain, primary screen, biophysical, differential scanning fluorimetry, uHTS. Tm shift relative to glycine control, % at 25 µM. NR3A LBD differential scanning fluorimetry, Tm shift; 0% = protein alone, 100% = glycine-bound protein. hit rate 2.5% among 340,000;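 active = melting temperature shift of at least 10% of the positive control shift, at one fixed dose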
beta cell repl: inducers of MIN6 beta-cell proliferation, primary screen, ATP luminescence, uHTS. hit rate 0.29% among 330,000. proliferation, % at 10 µM. MIN6 cells proliferation, ATPlite luminescence, 48 h; cells starved in 0.2% serum; 100% = growth in 10% serum;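 active = compounds whose signal lies at least 3.5 SD above the mean of all wells on their plate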
FAS TE block: FAS thioesterase domain inhibitors, primary screen, biochemical, fluorescence intensity, uHTS; inhibition, % at 15 µM; AID 602261, 2012; recombinant FAS-TE, OMFH fluorogenic substrate, fluorescence endpoint; Fatty acid synthase (Homo sapiens), P49327; hit rate 0.67% among 360,000;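 active = compounds whose normalised, plate-corrected inhibition of enzyme fluorescence in the single-dose primary screen is 50% or more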
MPTP block: mitochondrial permeability transition pore inhibitors, primary screen, biochemical, isolated mouse mitochondria, absorbance | hit rate 1.4% among 360,000 | inhibition, % at 10 µM | Ca2+ swelling absorbance, 30 min | AID 602449, 2012;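 active = inhibition of 50% or more, scaled per plate between neutral and stimulator controls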
p-CIP stab down: p/CIP-EGFP fusion destabilizers, primary screen, fluorescence, F442A cells | Q05BA5 | 16 h | decrease of EGFP signal, % at 10 µM | hit rate 0.01% among 290,000 | AID 1984, 2009;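 active = EGFP signal decrease of at least 30% at 10 µM or well 3 SD below plate mean, unless failing retest; inactive = the rest, including hits failing retest or dose response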
Numbers stand for hits; - = inactive; . = no result shown. Sampled rows, rich in hits. Any-hit rate of the full collection: about 4.1%.

SMILES | NR3A LBD binder | beta cell repl | FAS TE block | MPTP block | p-CIP stab down
CCCN(CC(=O)Nc1cccc(S(N)(=O)=O)c1)CC(=O)Nc1ccc(F)c(F)c1F | - | - | - | - | -
CCCN1CCN(CCCNC(=O)c2ccc3c(c2)NC(=O)c2ccccc2S3)CC1 | 42 | - | - | - | -
O=S(=O)(c1ccc(SCCOc2ccccc2)nc1)N1CCCC1 | - | - | - | - | .
O=C(Nc1cccc(-c2nc3ccccc3s2)c1)c1ccc2c(c1)OCO2 | 10.2 | - | - | - | -
O=C1/C(=C\c2ccc(O)cc2)SC(=S)N1Cc1ccccc1 | 34 | - | - | - | -
Cc1ccc(C(=O)C(NC(=O)c2ccco2)N2CCOCC2)cc1 (stereo unspecified) | 11 | - | - | - | -
CSc1ccc(NC(=O)Nc2ccccc2C(N)=O)cc1 | 10 | - | - | - | -
Oc1ccc(-c2csc(Nc3ccccn3)n2)cc1 | 31 | - | - | - | -
CNC(=O)c1c(NC(=O)CCS(=O)(=O)c2ccc(Cl)cc2)sc2c1CCN(C(=O)OC)C2 | 10 | - | - | - | .
COCCNc1nc(-c2ccccc2CO)c2sc(-c3ccccc3)cc2n1 | . | . | - | - | .
CCOC(=O)C(/C(C)=N/NC(=O)C1CC1c1ccccc1)C(C)C (stereo unspecified) | 16 | - | - | - | -
CC1CC(=O)c2c(cc3c(-c4c(O)cc(O)c5c(O)c6c(cc45)OC(C)CC6=O)c(O)cc(O)c3c2O)O1 (stereo unspecified) | 24 | - | - | - | -
CCC1CCCCN1C(=O)CSc1nc2c([nH]c3ccccc32)c(=O)n1C (stereo unspecified) | 16.9 | - | - | - | -
CC(=O)c1ccc(NC(=O)c2cccs2)cc1 | - | - | - | - | -
CCOC(=O)N(C)c1c(CC)nc2c(OCc3cccc(Cl)c3)cccn12 | . | . | - | - | .
CC(C)[C@H](NS(=O)(=O)c1ccccc1)C(=O)OCC(=O)Nc1cccc(S(N)(=O)=O)c1 | - | - | - | - | .
CN(C(=O)C1CCCCC1)C1CCS(=O)(=O)C1 (stereo unspecified) | . | - | - | - | .
Cc1ccc(SCc2c(C(=O)N/N=C/c3ccco3)nnn2-c2nonc2N)cc1 | . | . | - | - | .
FC(F)(F)c1ccccc1Cc1c(-c2ccccc2)nc2ccc(Br)cn12 | . | . | - | - | .
CCN(C(=O)C(C)Cl)c1ccccc1 (stereo unspecified) | - | - | - | - | -
COc1ccc(-c2cc(=O)c3c(O)c(OC)c(OC)c(OC)c3o2)cc1 | - | . | - | - | .
CN(C)S(=O)(=O)c1cc(NC(=O)COC(=O)Cc2ccc(Br)cc2)ccc1Cl | 15 | - | - | - | -
N#C/C(=C\c1c[nH]c2ccc(Br)cc12)c1ccccn1 | 22 | - | - | - | -
CCc1ccc(C(O)c2ncc(-c3ccccc3C(F)(F)F)[nH]2)cc1 (stereo unspecified) | . | . | - | - | .
CC(C)Cn1c(N)c(C(=O)CSc2ncccn2)c(=O)n(C)c1=O | - | - | - | - | .
SMILES | NR3A LBD binder | beta cell repl | FAS TE block | MPTP block | p-CIP stab down
Cc1cc2oc(C(=O)Nc3ccc(S(N)(=O)=O)cc3)c(C)c2cc1Cl | 24 | - | - | - | -
CCSC1=C(C#N)C2(CCCCC2)C(C#N)=C(N)N1 | - | - | - | - | -
CC(C)(C)n1nnnc1C(c1ccccc1)N1CCN(c2c(Cl)cncc2Cl)CC1 (stereo unspecified) | . | . | - | - | .
Cc1ccc(-c2c(C(=O)N/N=C/c3cccc(Cl)c3)nnn2-c2nonc2N)cc1 | 15 | - | - | - | -
CCNC(=S)N1CCc2cc(OC)c(OC)cc2C1COc1ccc(OC)cc1 (stereo unspecified) | - | - | - | - | -
COc1ccccc1NC(=S)NCc1ccco1 | - | - | - | - | -
Oc1[nH]c(=S)sc1C=C1N=c2ccccc2=N1 | 18 | - | - | - | -
O=C(Nc1ccccc1-c1ccccc1)c1cccc(C(F)(F)F)c1 | 18 | - | - | - | -
CCCCCCCCN1C(=O)[C@H](CC(=O)NCCC(C)C)C[C@@]2(C(=O)OCC)CCC=C12 | . | . | . | - | .
CCOC(=O)C/C(N)=N/N(C)c1ncc(C(F)(F)F)cc1Cl | - | - | - | - | -
O=c1oc(-c2ccc(O)c(O)c2)cc2cccc(O)c12 | 24 | - | - | - | .
O=C(N/N=C/c1c(Cl)[nH]c2ccccc12)c1ccc2c(c1)OCCO2 | 18 | - | - | - | -
Cc1ccc(Cl)cc1NS(=O)(=O)c1ccccc1 | - | . | - | - | .
Cn1nnc2cc(NC(=O)Nc3cccc(Cl)c3)ccc21 | 27 | - | - | - | -
